Test [1] is described as follows: Quantitative High-Throughput drug screen in 47 multiple myeloma cell lines against the NCATS MIPE library collection: OPM1_PLB cell viability assay (AID 1918989). Note: nearly all actives have a fitted effect of over 40% in size. Note: potency is the fitted concentration of half-maximal effect. In outline:
(§1)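 Cells were exposed to library compounds for 48 hours, after which ATP was measured by CellTiter-Glo. Signal was taken as median relative luminescence units.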

Test [2] is described as follows: Quantitative High-Throughput drug screen in 47 multiple myeloma cell lines against the NCATS MIPE library collection: XG6_PLB cell viability assay (AID 1919865). Note: nearly all actives have a fitted effect of over 40% in size. Note: potency is the fitted concentration of half-maximal effect. Put shortly: as §1
The nature of test [3]: Quantitative High-Throughput drug screen in 47 multiple myeloma cell lines against the NCATS MIPE library collection: XG1_PLB cell viability assay (AID 1919866). Note: nearly all actives have a fitted effect of over 35% in size. Note: potency is the fitted concentration of half-maximal effect. Put shortly: as §1
Test [4] is described as follows: Quantitative High-Throughput drug screen in 47 multiple myeloma cell lines against the NCATS MIPE library collection: PE2_PLB cell viability assay (AID 1919869).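 Note: 100% = DMSO-only wells and 0% = cell-free media-only wells; nearly all actives have a fitted effect of over 35% in size.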 Put shortly:
as §1

Test [5] is described as follows: Quantitative High-Throughput drug screen in 47 multiple myeloma cell lines against the NCATS MIPE library collection: PCM6_Riken cell viability assay (AID 1919870). Note: nearly all actives have a fitted effect of over 30% in size. Note: potency is the fitted concentration of half-maximal effect. Put shortly:
as §1

A short description of test [6]: Quantitative High-Throughput drug screen in 47 multiple myeloma cell lines against the NCATS MIPE library collection: RPMI8226_ATCC cell viability assay (AID 1919871). Note: nearly all actives have a fitted effect of over 30% in size. Put shortly:
as §1

Test [7] can be described thus: Quantitative High-Throughput drug screen in 47 multiple myeloma cell lines against the NCATS MIPE library collection: OPM2_DSMZ cell viability assay (AID 1919872). Note: nearly all actives have a fitted effect of over 30% in size. Put shortly:
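Approved and investigational drugs from MIPE 4.0 were added by pin tool to 500 cells per well. After 48 hours at 37C, ATP-based CellTiter-Glo luminescence indicated remaining viability.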

Test [8] is described as follows: Quantitative High-Throughput drug screen in 47 multiple myeloma cell lines against the NCATS MIPE library collection: SKMM1_PLB cell viability assay (AID 1919863). Note: series mostly up to about 46 µM; nearly all actives have a fitted effect of over 35% in size. The note with it: SKMM1 myeloma viability, CellTiter-Glo ATP, 48 h; viability: active compounds read low. In outline:
as §1
A general note: In ATP-based viability assays light output follows the ATP content of the culture.

The nature of test [9]: Quantitative High-Throughput drug screen in 47 multiple myeloma cell lines against the NCATS MIPE library collection: VP6_DJ cell viability assay (AID 1919867). Note: nearly all actives have a fitted effect of over 40% in size. Note: potency is the fitted concentration of half-maximal effect. Put shortly:
as §1

Test [10] in a line: Quantitative High-Throughput drug screen in 47 multiple myeloma cell lines against the NCATS MIPE library collection: KMS11_JCRBsus cell viability assay (AID 1919873).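 Note: 100% = DMSO-only wells and 0% = media-only wells without cells; nearly all actives have a fitted effect of over 50% in size.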 Put shortly:
as §1

Test [11] can be described thus: Quantitative High-Throughput drug screen in 47 multiple myeloma cell lines against the NCATS MIPE library collection: KMS28BM_JCRB cell viability assay (AID 1919874). Note: nearly all actives have a fitted effect of over 35% in size. Put shortly:
as §1

The nature of test [12]: Quantitative High-Throughput drug screen in 47 multiple myeloma cell lines against the NCATS MIPE library collection: U266_ATCC cell viability assay (AID 1919864). Note: nearly all actives have a fitted effect of over 35% in size. Note: potency is the fitted concentration of half-maximal effect. In outline:
as §1

Results filed as inconclusive are left out. Unmarked numbers belong to inactive results. Active and inactive are the calls of the source. Calls come from the whole dose curve; as a rule, active = well fitted cell-killing curve with a large enough effect; inconclusive = small, poorly fitted or top-dose-only effect, or effect the other way; inactive = no such curve, though single readings can be large or run the other way.

Turning to `NS(=O)(=O)c1cc(C(=O)O)c(NCc2ccco2)cc1Cl`, the Potency entry in test [1], in test [2], in test [3], in [4], in [5] and in [6] was “inactive” each time. The Potency entry in test [7] is “inactive”.

A word on the viability: it is a read-out of living cells in per cent, often relative to untreated cells. Take `Nc1nc(OCc2ccccc2)c2[nH]cnc2n1`: in test [8], the viability is 128%. In addition, the Potency in [2] is 16.6 µM (active); in test [3], 13.2 µM (active); in test [9] it was 7.43 µM (active). The Potency entry in [6], in [7], in test [10] and in test [11] was “inactive” in each case.

With `O=c1oc2cc(O)ccc2s1`, the Potency entry in test [1], in test [2], in [3], in [9], in [4] and in test [7] was “inactive” each time. Also, the Potency entry in [10] and in test [11] was “inactive” throughout.

For the compound `O=C1c2ccccc2-c2n[nH]c3cccc1c23`, the Potency entry in [1], in test [12], in test [7] and in test [10] was “inactive” each time.

For `COc1c2occc2cc2ccc(=O)oc12`, in [8], the viability is 118%. Moreover, the Potency entry in test [12], in [2], in test [4], in [5] and in test [7] was “inactive” in each case. Besides, the Potency in [3] was 5.9 µM (active).

As to `O=C(O)CCNC(=O)c1ccc(N=Nc2ccc(O)c(C(=O)O)c2)cc1`, the Potency result in test [1], in test [2], in test [3], in test [9], in test [4] and in [5] was “inactive” in each case. The Potency entry in test [6], in test [7], in test [10] and in test [11] was “inactive” in each case. The Potency in test [12] was 13.2 µM (active).

As to `CC(C)[C@H](N)C(=O)OCCOCn1cnc2c(=O)[nH]c(N)nc21`, the Potency entry in test [1], in test [12], in test [4], in [5], in [6] and in test [7] was “inactive” each time.

Regarding `COC(=O)N[C@H](C(=O)N[C@@H](Cc1ccccc1)[C@@H](O)CN(Cc1ccc(-c2ccccn2)cc1)NC(=O)[C@@H](NC(=O)OC)C(C)(C)C)C(C)(C)C`, the Potency entry in test [1], in test [12], in [2], in test [4], in test [6] and in [7] was “inactive” throughout. The Potency in test [9] was 20.9 µM (active); in [5], 9.35 µM (active).

`Clc1ccc2c(N3CCN(CCCN4CCN(c5ccnc6cc(Cl)ccc56)CC4)CC3)ccnc2c1`: the viability in test [8] is 129%. For the same compound, the Potency result in test [2], in test [3], in [4], in test [7], in test [10] and in test [11] was “inactive” throughout.

For the compound `Cc1ncc([N+](=O)[O-])n1CC(C)O` (configuration not stated), the viability in test [8] was 126%. The Potency in test [3] is 10.5 µM (active); in [9], 18.7 µM (active). Moreover, the Potency result in test [7], in [10] and in test [11] was “inactive” in each case.

`Cc1nc2n(c(=O)c1CCN1CCC(c3noc4cc(F)ccc34)CC1)CCCC2`: the viability in test [8] was 134%. For the same compound, the Potency result in [2], in test [3], in test [4], in test [5], in [6] and in [7] was “inactive” in each case. The Potency result in [10] and in test [11] was “inactive” throughout. Moreover, the Potency in test [9] is 7.43 µM (active).

For `COc1cc2nc(N3CCN(C(=O)C4CCCO4)CC3)nc(N)c2cc1OC` (configuration not stated), the Potency result in test [1], in test [12], in test [4], in test [6] and in test [7] was “inactive” each time.

`Cc1ccc(NC(=O)c2ccc(CN3CCN(C)CC3)cc2)cc1Nc1nccc(-c2cccnc2)n1`: the Potency in test [1] is 23.5 µM (active); in [2], 33.2 µM (active); in [9], 23.5 µM (active); in test [5], 18.7 µM (active). Further, the Potency entry in test [6], in [7] and in test [11] was “inactive” throughout.

Consider `O=C(CS(=O)Cc1ccco1)NCC=CCOc1cc(CN2CCCCC2)ccn1` (configuration not stated), for which the viability in [8] is 134%. For the same compound, the Potency entry in test [12], in [4], in test [7], in [10] and in [11] was “inactive” each time. For the same compound, the figures for the Potency in test [2] and in [9] were 14.8 µM (active) and 16.6 µM (active), respectively.

These data come from PubChem BioAssay (NCATS).
